Consider 40 molecules from the supplement of paper PMC11732987, “Enantioselective OTUD7B fragment discovery through chemoproteomics screening and high-throughput optimisation” (Communications Chemistry, 2025).

This assay has as its target T1, USP22 (UniProt Q9UPT9).
T1 sequence (whole entry): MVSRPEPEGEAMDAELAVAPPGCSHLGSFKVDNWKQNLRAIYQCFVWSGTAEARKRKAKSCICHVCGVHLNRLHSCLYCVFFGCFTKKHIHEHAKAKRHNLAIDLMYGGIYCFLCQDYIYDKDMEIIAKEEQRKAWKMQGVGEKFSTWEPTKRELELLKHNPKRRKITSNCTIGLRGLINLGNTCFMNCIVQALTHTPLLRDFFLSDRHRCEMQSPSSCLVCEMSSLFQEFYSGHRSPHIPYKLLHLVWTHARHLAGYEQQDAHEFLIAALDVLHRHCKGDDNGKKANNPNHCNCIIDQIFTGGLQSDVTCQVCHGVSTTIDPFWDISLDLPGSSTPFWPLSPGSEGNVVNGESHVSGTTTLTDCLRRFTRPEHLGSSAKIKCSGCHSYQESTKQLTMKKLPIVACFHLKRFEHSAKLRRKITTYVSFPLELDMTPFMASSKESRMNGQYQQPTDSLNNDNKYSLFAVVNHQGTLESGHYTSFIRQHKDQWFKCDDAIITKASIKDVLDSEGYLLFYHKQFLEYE
Briefly: log2 ratio of Biotin-Ahx-Ub-VS probe labelling (fragment/DMSO); higher = less target engagement (more negative = stronger competition), active = hit call of the paper (q ≤ 0.05, log2 ratio ≤ -1). Particulars: compound concentration: 200 uM; treatment time: 3 h. How it is done:
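Competitive ABPP in HEK293T cell lysate. Lysates were treated with each chloroacetamide fragment at 200 µM for 3 h, then with Biotin-Ahx-Ub-VS (0.5 µM, 1 h), NeutrAvidin-enriched and analysed by diaPASEF LC-MS/MS. Protein LFQ was median-normalised; average log2 ratio is fragment/DMSO from an unpaired t-test (n=3 treated, n=44 DMSO). Hits: q ≤ 0.05, log2 ratio ≤ -1, unique peptides ≥ 2.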
Turning to `O=C(CCl)NCCc1cccc2ccccc12`, the “log2 ratio of Biotin-Ahx-Ub-VS probe labelling” value (“log2 ratio” below) is -0.385 (inactive).
For the molecule `O=C(CCl)NC(Cn1ccccc1=O)c1ccccc1` (stereo not given), the “log2 ratio” value was 0.298 (inactive).
`O=C(CCl)NC1CCOc2ccccc21` (stereo not given): the “log2 ratio” value is -0.51 (inactive).
With `CC1CCc2onc(CNC(=O)CCl)c2C1` (stereo not given), the “log2 ratio” value was 0.192 (inactive).
Next, `Cl.O=C(CCl)NCCN1CCc2ccccc21`: -1.07 (active); `CNC(=O)Cn1cc(NC(=O)CCl)cn1`: -0.0499 (inactive).
Turning to `Cl.O=C(CCl)N1CC(c2ccc(Br)cn2)C1`, the “log2 ratio” value is -0.346 (inactive).
Regarding `O=C(CCl)NCC(=O)N1CCCC1`, the “log2 ratio” value was -0.00438 (inactive).
Consider `O=C(CCl)N1CCC(C(=O)N2CCCCCC2)CC1`, for which the “log2 ratio” value was -0.145 (inactive).
Turning to `CC(NC(=O)CCl)c1noc(Cc2ccccc2)n1` (stereo not given), the “log2 ratio” value is -0.322 (inactive).
As for `Cc1ccc(C)c(NC(=O)CCl)c1`, the “log2 ratio” value is -0.27 (inactive).
On to `CS(=O)(=O)c1ccc(NC(=O)CCl)cc1`, for which the “log2 ratio” value was 0.107 (inactive).
`CCC1c2ccsc2CCN1C(=O)CCl` (stereo not given): the “log2 ratio” value is 0.0245 (inactive).
For the molecule `N#Cc1ccc(CNC(=O)CCl)cc1`, the “log2 ratio” value was 0.193 (inactive).
For `Cc1cc(NC(=O)CCl)n(-c2ccccc2)n1`, the “log2 ratio” value was 0.086 (inactive).
For `Cc1noc(N2CCN(C(=O)CCl)CC2)n1.Cl`, the “log2 ratio” value is 0.0656 (inactive).
Consider `O=C(CCl)NCc1cccc(N2CCCC2=O)c1`, for which the “log2 ratio” value is 0.303 (inactive).
Consider `CC1Cc2ccccc2N1C(=O)CCl` (stereo not given), for which the “log2 ratio” value was -0.161 (inactive).
Regarding `CC(=O)Nc1ccc(NC(=O)CCl)cc1`, the “log2 ratio” value is -0.0522 (inactive).
Consider `O=C(CCl)Nc1cc2c(cc1Cl)OCCO2`, for which the “log2 ratio” value was -0.112 (inactive).
On to `Cl.Cn1nc2c(c1CNC(=O)CCl)CCCC2`, for which the “log2 ratio” value was -0.0746 (inactive).
As for `NC(=O)C1CCCCN1C(=O)CCl` (stereo not given), the “log2 ratio” value was 0.159 (inactive).
Take `O=C(CCl)N1CCc2ccccc2C(O)C1` (stereo not given): the “log2 ratio” value was -0.345 (inactive).
Consider `Cc1ccc(N(C(=O)CCl)C2C=CS(=O)(=O)C2)cc1` (stereo not given), for which the “log2 ratio” value was 0.0416 (inactive).
Regarding `Cl.O=C(CCl)N[C@H]1C[C@@H](n2cccn2)C1`, the “log2 ratio” value was 0.044 (inactive).
Take `Cc1nnc(C(NC(=O)CCl)c2ccccc2)n1C` (stereo not given): the “log2 ratio” value was 0.332 (inactive).
The same measure for `O=C(CCl)NCc1ccc(N2CCOCC2)nc1`: -0.181 (inactive); for `Cc1ccccc1CN(C)C(=O)CCl`: -0.0794 (inactive); for `Cc1cc(C(=O)NC2CCN(C(=O)CCl)CC2)no1`: -0.208 (inactive).
`O=C(CCl)Nc1cccc(C(=O)N2CCSCC2)c1`: the “log2 ratio” value is -0.0474 (inactive).
Turning to `CN1c2ccccc2C(NC(=O)CCl)CS1(=O)=O` (stereo not given), the “log2 ratio” value is -0.303 (inactive).
As to `O=C(CCl)Nc1ccc(F)cc1F`, the “log2 ratio” value is -0.241 (inactive).
The same measure for `O=C(CCl)N1CCc2nc[nH]c2C1c1ccc(Cl)cc1` (stereo not given): 0.00421 (inactive).
The same measure for `Cl.O=C(CN1CCN(C(=O)CCl)CC1)Nc1ccc(F)cc1`: 0.179 (inactive); for `O=C(CCl)N1CCOC2(CCC2)CC1`: -0.382 (inactive); for `Cc1ccc(N2CCC(NC(=O)CCl)C2=O)cc1` (stereo not given): -0.233 (inactive).
For `O=C(CCl)Nc1nc(-c2cccs2)cs1`, the “log2 ratio” value is -0.167 (inactive).
Next, `Cc1cccc(N2CCC(NC(=O)CCl)C2=O)c1` (stereo not given): 0.199 (inactive).
For the molecule `O=C(CCl)N(C1=CCCCC1)C1CC1`, the “log2 ratio” value was -0.481 (inactive).
For `CNC(=O)C1CCN(C(=O)CCl)CC1`, the “log2 ratio” value is 0.206 (inactive).
